Rows were chosen to be rich in hits. Some 3.5% of all compounds tested hit in one or more screens of this group.
Pf apPOL inh – Pf-apPOL inhibitors, biochemical, fluorescence; Recombinant Pf-apPOL, molecular beacon fluorescence, 1.5 h; 210,000 tested, 0.25% active; Plasmodium falciparum apicoplast DNA polymerase (apPOL); inhibition, % at 10 µM
mHTT-CaM PPI inh – mutant huntingtin-calmodulin interaction inhibitors – biochemical, AlphaScreen, primary screen; P42858; inhibition, % at 15 µM; AlphaScreen His-mHTT/GST-CaM binding, luminescence; 190,000 tested, 3.6% active
Target sequence (P42858 whole entry, looked up, change not shown): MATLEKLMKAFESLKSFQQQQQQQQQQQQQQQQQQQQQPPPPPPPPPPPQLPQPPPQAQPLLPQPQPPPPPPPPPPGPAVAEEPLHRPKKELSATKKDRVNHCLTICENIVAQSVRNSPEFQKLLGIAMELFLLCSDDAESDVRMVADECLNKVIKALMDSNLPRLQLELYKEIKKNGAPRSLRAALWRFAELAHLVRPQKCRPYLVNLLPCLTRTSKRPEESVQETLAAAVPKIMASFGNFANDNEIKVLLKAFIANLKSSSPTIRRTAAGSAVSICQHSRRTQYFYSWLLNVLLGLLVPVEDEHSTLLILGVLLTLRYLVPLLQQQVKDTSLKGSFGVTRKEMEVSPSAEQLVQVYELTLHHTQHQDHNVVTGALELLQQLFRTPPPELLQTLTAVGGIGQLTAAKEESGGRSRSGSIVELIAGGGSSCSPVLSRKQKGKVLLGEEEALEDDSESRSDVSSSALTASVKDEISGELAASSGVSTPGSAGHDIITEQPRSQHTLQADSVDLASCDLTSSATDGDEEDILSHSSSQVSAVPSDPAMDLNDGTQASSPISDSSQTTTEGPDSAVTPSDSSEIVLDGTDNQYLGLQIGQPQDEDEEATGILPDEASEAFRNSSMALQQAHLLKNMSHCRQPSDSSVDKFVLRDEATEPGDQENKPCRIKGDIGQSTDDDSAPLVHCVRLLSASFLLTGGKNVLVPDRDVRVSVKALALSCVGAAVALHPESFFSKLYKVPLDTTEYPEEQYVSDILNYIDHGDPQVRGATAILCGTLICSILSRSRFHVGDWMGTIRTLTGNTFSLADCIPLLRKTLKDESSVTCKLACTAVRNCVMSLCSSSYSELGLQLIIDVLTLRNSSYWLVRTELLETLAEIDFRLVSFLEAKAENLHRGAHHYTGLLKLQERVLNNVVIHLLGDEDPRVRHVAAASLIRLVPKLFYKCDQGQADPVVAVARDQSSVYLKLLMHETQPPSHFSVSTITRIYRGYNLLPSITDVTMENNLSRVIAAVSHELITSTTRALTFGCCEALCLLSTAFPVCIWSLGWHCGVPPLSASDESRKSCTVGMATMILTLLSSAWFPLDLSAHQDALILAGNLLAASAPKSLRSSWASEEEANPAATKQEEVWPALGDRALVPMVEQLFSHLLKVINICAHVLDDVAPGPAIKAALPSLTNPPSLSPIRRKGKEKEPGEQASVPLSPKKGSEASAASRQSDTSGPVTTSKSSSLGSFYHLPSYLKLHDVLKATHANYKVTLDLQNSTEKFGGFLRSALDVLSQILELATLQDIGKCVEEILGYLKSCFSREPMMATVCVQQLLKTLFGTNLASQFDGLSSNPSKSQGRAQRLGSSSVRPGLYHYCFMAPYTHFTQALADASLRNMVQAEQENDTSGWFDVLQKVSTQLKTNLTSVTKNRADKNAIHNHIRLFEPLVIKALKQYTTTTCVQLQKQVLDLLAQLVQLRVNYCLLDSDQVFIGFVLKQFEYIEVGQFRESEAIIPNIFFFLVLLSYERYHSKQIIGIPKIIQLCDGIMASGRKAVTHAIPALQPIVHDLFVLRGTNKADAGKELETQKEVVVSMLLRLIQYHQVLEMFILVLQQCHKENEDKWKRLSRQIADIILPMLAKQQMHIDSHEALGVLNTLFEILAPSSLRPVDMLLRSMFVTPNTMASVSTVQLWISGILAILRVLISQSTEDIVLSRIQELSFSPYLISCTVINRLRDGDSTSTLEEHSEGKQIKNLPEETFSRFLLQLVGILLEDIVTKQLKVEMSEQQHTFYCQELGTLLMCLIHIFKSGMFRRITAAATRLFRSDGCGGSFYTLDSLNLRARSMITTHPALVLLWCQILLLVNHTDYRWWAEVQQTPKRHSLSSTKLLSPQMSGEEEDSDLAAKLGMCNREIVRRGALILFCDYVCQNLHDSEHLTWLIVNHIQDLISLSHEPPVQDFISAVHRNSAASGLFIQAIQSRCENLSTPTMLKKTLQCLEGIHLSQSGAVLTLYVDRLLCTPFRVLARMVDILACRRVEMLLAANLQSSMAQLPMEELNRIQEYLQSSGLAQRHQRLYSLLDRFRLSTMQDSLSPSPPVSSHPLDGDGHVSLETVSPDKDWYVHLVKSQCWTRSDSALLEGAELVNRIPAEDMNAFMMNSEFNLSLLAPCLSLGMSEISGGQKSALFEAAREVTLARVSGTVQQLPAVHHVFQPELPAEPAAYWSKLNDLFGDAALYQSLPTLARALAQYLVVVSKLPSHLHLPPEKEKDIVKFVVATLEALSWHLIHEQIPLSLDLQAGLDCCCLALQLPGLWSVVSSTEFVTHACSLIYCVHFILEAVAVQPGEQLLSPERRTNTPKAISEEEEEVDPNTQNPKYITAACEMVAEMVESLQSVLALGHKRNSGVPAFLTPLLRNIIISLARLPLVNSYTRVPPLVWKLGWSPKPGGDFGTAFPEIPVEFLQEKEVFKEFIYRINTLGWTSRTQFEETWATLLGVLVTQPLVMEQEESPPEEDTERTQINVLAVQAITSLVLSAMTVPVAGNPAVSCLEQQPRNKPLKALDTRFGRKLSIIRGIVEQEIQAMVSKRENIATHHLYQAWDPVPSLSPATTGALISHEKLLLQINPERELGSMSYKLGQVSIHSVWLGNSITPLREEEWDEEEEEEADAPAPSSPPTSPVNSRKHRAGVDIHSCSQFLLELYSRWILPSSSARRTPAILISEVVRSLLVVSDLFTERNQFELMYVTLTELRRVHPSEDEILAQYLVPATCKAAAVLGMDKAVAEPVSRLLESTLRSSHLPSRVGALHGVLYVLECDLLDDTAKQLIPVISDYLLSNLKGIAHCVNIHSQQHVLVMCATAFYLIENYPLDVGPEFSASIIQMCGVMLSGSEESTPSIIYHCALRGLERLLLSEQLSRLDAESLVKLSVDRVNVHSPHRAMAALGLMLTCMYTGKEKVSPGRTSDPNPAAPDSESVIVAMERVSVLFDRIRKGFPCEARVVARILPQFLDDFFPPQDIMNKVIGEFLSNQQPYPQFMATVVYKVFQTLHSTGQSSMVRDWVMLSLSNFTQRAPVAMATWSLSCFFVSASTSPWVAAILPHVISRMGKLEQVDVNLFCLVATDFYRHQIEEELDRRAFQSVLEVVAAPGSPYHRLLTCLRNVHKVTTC
Each line names hits and unclear results; the compound was inactive in the other large screens; ! = a repeat was not active. Cut-off read from the data, not from the text of the source: active = inhibition above about 50%; inactive = the rest.

O=[N+]([O-])c1ccc(/C=C/C=Nc2ccccc2O)cc1	mHTT-CaM PPI inh 83
O=C(CC(=O)c1ccccn1)c1ccccn1	none (no result: mHTT-CaM PPI inh)
CC1(C)CC(=O)C2=C(C1)N(c1cccc(C(F)(F)F)c1)C(N)=C(C#N)C2c1ccsc1 (stereo unspecified)	none
Cc1ccc(CSc2nc3c(c(=O)[nH]2)CCC3)cc1	none
Cc1ccc(OCC(=O)NC2=NCCS2)cc1	none
O=C(CCNc1cccc(F)c1)c1cccc([N+](=O)[O-])c1	none
CCOC(CNC(=O)c1sc2ncn(CC(=O)N3CCCC(C)C3)c(=O)c2c1C)OCC (stereo unspecified)	none
COc1ccc(-c2cc(CC(=O)N3CCc4ccccc43)no2)cc1OC	none
CC(C)NCC(O)COCCC1CC2CCC1C2 (stereo unspecified)	none
CC1CCC2(CC1)N=C(c1ccccc1)C(=O)N2CC(=O)Nc1ccc(F)cc1 (stereo unspecified)	mHTT-CaM PPI inh 58
COCCOCC(=O)N1c2ccccc2C(C)(c2ccc(Cl)cc2)CC1(C)C (stereo unspecified)	none
COc1ccc(-c2c3c(=O)n(C)c(=O)n(C)c3cn2-c2ccccc2N)cc1	none
CCn1cc2c3c(cccc31)CN(C(=O)c1ccc(F)cc1)CC2	none
O=C(c1cc2cc(Cl)ccc2[nH]1)N1CCC(c2noc(-c3ccccc3)n2)CC1	mHTT-CaM PPI inh 83
CCc1cc(-c2[nH]ncc2-c2ccc([N+](=O)[O-])cc2)c(O)cc1OC	mHTT-CaM PPI inh 95.0
Cc1ccc(-n2nc3c(c2NC(=O)c2ccc(Br)o2)CSC3)cc1	none
COc1cc(CNc2ccc(C)c(C)c2)cc(OC)c1	mHTT-CaM PPI inh 69.1
O=C(Nc1ccc(N2CCCC2)cc1)c1cc(Br)ccc1Cl	mHTT-CaM PPI inh 86
N#C/C(=C\c1cccc(Br)c1)c1nc2ccccc2[nH]1	none
COc1ccc(C(=O)Nc2c3c(nn2-c2ccc(C)cc2)CS(=O)(=O)C3)cc1OC	none
O=C(CSc1nc2ccccc2[nH]1)Nc1ncc([N+](=O)[O-])s1	none
CCn1nc(C)cc1C(=O)NC1CCN(Cc2c(F)cccc2Cl)CC1	none (no result: mHTT-CaM PPI inh)
O=[N+]([O-])c1ccc(S(=O)(=O)N2CCN(c3ccccn3)CC2)cc1	none
Cc1ccc(Nc2nc3ccccc3c(=O)s2)cc1	none
O=C(Nc1ccc(Cl)c(Cl)c1)c1cc(S(=O)(=O)NC2CCCC2)ccc1F	mHTT-CaM PPI inh 93
O=C(c1ccccc1)c1ccc(N2CCN(C(=O)c3ccccc3F)CC2)c(F)c1	none
Cn1c(=O)cc(Nc2ccc(Cl)cc2)[nH]c1=O	none
COc1ccc(CNc2ccc(F)c(Cl)c2)c(OC)c1	none
COc1ccc(C2/C=C\CN(Cc3ccco3)[C@@H](C)C(=O)N2Cc2ccc(F)cc2)cc1 (stereo partly specified)	mHTT-CaM PPI inh 93
c1ccc(-n2ncc3c2-c2[nH]c4ccccc4c2CC3)cc1	mHTT-CaM PPI inh 93
CCOC(=O)C1=C(C)N2CCN=C2S1	none (no result: mHTT-CaM PPI inh)
COc1cc(F)c(Br)cc1F	none (no result: Pf apPOL inh)
Cc1nc(Nc2nc3c(c(=O)[nH]2)CCC3)nc2ccccc12	none
COc1cc(/C=C2/SC(=N)NC2=O)cc(Br)c1OCc1ccccc1	mHTT-CaM PPI inh 68.0
COCCNC(=O)c1cnn2c(C(F)(F)F)cc(-c3ccccc3)nc12	none
NCCNC(=O)c1c(O)c2cccc3c2n(c1=O)CC3	none
CCN(CC)S(=O)(=O)c1ccc(F)c(C(=O)Nc2cc(Cl)ccc2Cl)c1	none
CCc1ccc(-n2c(SCC(=O)NC(C)CC)nc3n[nH]c(C)c3c2=N)cc1 (stereo unspecified)	mHTT-CaM PPI inh 91
Cc1ccc(CNC(=O)c2ccc(Cl)cc2Cl)cc1	Pf apPOL inh 65
CCC(C)c1ccccc1OCCCN1CCCC1 (stereo unspecified)	none
O=C(c1ccccc1)N1CCC(CCNS(=O)(=O)c2cc(F)ccc2F)CC1	none
CCOc1cc(/C=C2\C(=O)NN(c3ccc(Br)cc3)C2=O)cc(Cl)c1O	none
Cc1ccc(-n2sc(=O)n(Cc3ccc(F)cc3)c2=O)cc1	none (no result: mHTT-CaM PPI inh)
NNc1nnc2c(n1)[nH]c1ccc(Br)cc12	mHTT-CaM PPI inh 67
O=S(=O)(c1cccc2nsnc12)N1CCCc2ccccc21	none (no result: mHTT-CaM PPI inh)
N=C1S/C(=C\c2ccc(-c3cccc(C(F)(F)F)c3)o2)C(=O)N1c1nonc1N	mHTT-CaM PPI inh 56.0
CC1CCCC(NC(=O)C(Cc2ccccc2)NS(=O)(=O)c2ccc(Cl)cc2)C1C (stereo unspecified)	none
Oc1c(C(Nc2ccccn2)c2ccc3c(c2)OCO3)ccc2cccnc12 (stereo unspecified)	mHTT-CaM PPI inh 98.9
COc1ccc(-c2c3c(=O)n(C)c(=O)n(C)c3cn2-c2ccccc2O)cc1	Pf apPOL inh 92
C(=Cc1ccccc1)C=Nc1ccc(Cc2ccc(N=CC=Cc3ccccc3)cc2)cc1	none (no result: mHTT-CaM PPI inh)
CCc1cc(C(=O)N2CCN(c3cc(C)ccc3C)CC2)nc2ccnn12	mHTT-CaM PPI inh 54
Cc1nn(C(=O)CCN2C(=O)c3ccccc3C2=O)c(C)c1Br	Pf apPOL inh 71
CCC(=O)NC(c1ccc(OC)c(OC)c1)c1ccc2cccnc2c1O (stereo unspecified)	Pf apPOL inh 94!, mHTT-CaM PPI inh 100
O=C(Nc1onc2c1CCC2)C1CCN(S(=O)(=O)c2ccc(Cl)cc2)CC1	none
Oc1ccc(C2Oc3ccccc3C3CC(c4cccs4)=NN32)cc1 (stereo unspecified)	mHTT-CaM PPI inh 51
Cc1ccc2[nH]c3c(c2c1)CCCC3=O	none
O=C1C2=C(Nc3ccccc3SC2c2ccco2)c2ccccc21 (stereo unspecified)	mHTT-CaM PPI inh 69.0
Cc1ccc(-n2nc3c(c2NC(=O)C2CCCC2)CS(=O)(=O)C3)cc1	none
COc1cc(OC)c2c(c1)C(=O)OC2OC (stereo unspecified)	none (no result: mHTT-CaM PPI inh)
Cc1ccc(C)c(N2CCN(C(=O)C3CCN(c4cncnc4N(C)C)CC3)CC2)c1	mHTT-CaM PPI inh 60
COc1cccc(N2CCN(c3nc(C(=O)N(C)C)cs3)CC2)c1	none
COc1ccccc1C1CC(c2ccc(C)cc2)=NN1C(=O)CN1CCCCC1 (stereo unspecified)	none
CCNC(=O)N(C)CC(=O)N1N=C(c2ccccc2Cl)CC1c1ccccc1F (stereo unspecified)	none
O=c1[nH]c2ccccc2n1CCOc1ccccc1	none
CC1(C(=O)NCc2ccccc2)CCCN(C(=O)NCc2ccccc2)C1 (stereo unspecified)	none
CCC(CC)C(=O)N1CCc2c(c(C(=O)NCc3ccccc3)nn2C)C1	mHTT-CaM PPI inh 51
Cc1cc(Br)c(O)c(C2NC(C(=O)O)Cc3c2[nH]c2ccccc32)c1 (stereo unspecified)	none
Cc1ccc(Cn2c(=O)cc(C(=O)NCc3ccccc3Cl)c3ccccc32)cc1	mHTT-CaM PPI inh 78
Cc1cc(NC(=O)CSc2nc3c(c(=O)n2C)SC(C)C3)no1 (stereo unspecified)	none
Cc1c(Cc2ccccc2)sc(NC(=O)Nc2ccccc2)c1C(N)=O	none
CCNC(=S)Nc1cc(Cl)cc(Cl)c1	none (no result: mHTT-CaM PPI inh)
CN1CCC2(CC1)N=C(c1ccc(Br)cc1)CC(c1cc(Cl)ccc1O)N2 (stereo unspecified)	mHTT-CaM PPI inh 100
Cc1ccc(/C=C/C2=NC(=C/c3cccc([N+](=O)[O-])c3)/C(=O)O2)cc1	none

Compound activity (PubChem BioAssay)
